For orientation: AC50 means the concentration at which the activity in the assay is half-maximal.

Where “and” joins values, the source holds several entries; their conditions need not be identical. Equal values may be shown once. Records with an inconclusive call do not appear. Some compounds were tested as several samples or in several runs, with calls that do not always agree. Calls of active or inactive are those of the source. The calls were made as follows, unless noted: active = hit-call score of the fitted dose curve at least 0.9, where 1 is the maximum; inconclusive = response in the unintended direction; inactive = score below 0.9.

The subject of assay [1] is zebrafish Estrogen Receptor (ER2b), gene 317733. In words: ATG_zfER2b_XSP2: Attagene TRANS-FACTORIAL Multi-Species (XSP2) HepG2 Assay for zebrafish Estrogen Receptor (ER2b) (AID 2283823).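 Also: fitted upward as reporter gain over DMSO so potency reflects activation.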 The method, boiled down:
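HepG2 human liver cells transiently transfected with multiplexed GAL4-UAS reporter units expressing chimeric NR-Gal4 proteins; compounds dosed for 24 h. Reporter mRNA quantified by RT-PCR, 6-FAM labelling and capillary electrophoresis; gain-of-signal fitted against DMSO baseline.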

For assay [2], the system named is frog Androgen Receptor (AR), gene 399456. In words: ATG_frAR_XSP2: Attagene TRANS-FACTORIAL Multi-Species (XSP2) HepG2 Assay for frog Androgen Receptor (AR) (AID 2283824).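 Also: reporter mRNA from GAL4-UAS units driven by Xenopus AR-Gal4 chimera; actives raise reporter signal above DMSO so AC50 reflects agonist-like induction.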 A digest of the protocol:
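Reporter transcript induction, read by RT-PCR with fluorescent capillary electrophoresis, in human liver HepG2 cells carrying an exogenous Xenopus AR-Gal4 fusion and GAL4-driven reporters; chemical exposure 24 hours, activity scored upward against DMSO controls.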

Assay [3] concerns zebrafish Androgen Receptor (AR), gene 100005148. The assay can be described thus: ATG_zfAR_XSP2: Attagene TRANS-FACTORIAL Multi-Species (XSP2) HepG2 Assay for zebrafish Androgen Receptor (AR) (AID 2283825).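 Also: hits raise reporter mRNA above DMSO so AC50 reflects agonist-type gain.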 The method, boiled down:
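After 24 h compound exposure in medium with 3 nM 6-alpha-fluorotestosterone plus 1.5 nM norgestrel, HepG2 cells carrying zebrafish AR–GAL4 reporter constructs were assessed for reporter mRNA gain by RT-PCR and capillary electrophoresis.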

Assay [4] deals with frog Estrogen Receptor (ER2), gene 100174814. In words: ATG_frER2_XSP2: Attagene TRANS-FACTORIAL Multi-Species (XSP2) HepG2 Assay for frog Estrogen Receptor (ER2) (AID 2283828). A digest of the protocol: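 Read-out: reporter transcript levels by RT-PCR with 6-FAM primer extension, HpaI digestion and capillary electrophoresis, scored as induction over DMSO control. Transfected HepG2 carrying Xenopus ER2–GAL4 chimera; compounds incubated 24 h.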

In assay [5] the target is Peroxisome proliferator-activated receptor gamma (Homo sapiens) (UniProt P37231). The assay can be described thus: ATG_hPPARg_XSP2: Attagene TRANS-FACTORIAL Multi-Species (XSP2) HepG2 Assay for human Peroxisome Proliferator-activated Receptor gamma (PPARg) (AID 2283829).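 Also: actives raise reporter mRNA above DMSO so AC50 reflects PPARg activation.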 The method, boiled down: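 Reporter transcripts were measured by RT-PCR, fluorescent labeling, HpaI digestion and capillary electrophoresis, relative to DMSO, 24 h post-dosing. Transiently transfected HepG2 expressed NR-Gal4 chimeras regulating GAL4-UAS reporters; medium contained 3 nM 6-alpha-fluorotestosterone plus 1.5 nM norgestrel.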

Assay [6] has as its target mouse Peroxisome Proliferator-activated Receptor gamma (PPARg), Pparg (gene 19016) (UniProt P37238). The assay can be described thus: ATG_mPPARg_XSP2: Attagene TRANS-FACTORIAL Multi-Species (XSP2) HepG2 Assay for mouse Peroxisome Proliferator-activated Receptor gamma (PPARg) (AID 2283830).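 Also: hits are gains in reporter mRNA above DMSO so AC50 marks activation.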 The method, boiled down: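 Multiplexed TRANS reporter readout: after 24 h chemical exposure of transfected HepG2 cells (with 3 nM 6-alpha-fluorotestosterone, 1.5 nM norgestrel present), RNA reverse-transcribed, amplified, 6-FAM-labelled and resolved by capillary electrophoresis; mouse PPARg-Gal4 induction scored against DMSO.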

The target of assay [7] is zebrafish Thyroid Hormone Receptor alpha (TRa), thraa (gene 30670) (UniProt Q98867). In words: ATG_zfTRa_XSP2: Attagene TRANS-FACTORIAL Multi-Species (XSP1) HepG2 Assay for zebrafish Thyroid Hormone Receptor alpha (TRa) (AID 2283832).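 Also: actives raise zebrafish TRa-Gal4 reporter transcript above DMSO baseline.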 A digest of the protocol:
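Readout is reporter mRNA induction, quantified by RT-PCR and capillary electrophoresis with fluorescent labelling, after 24 h compound exposure of transiently transfected HepG2 cells carrying NR-Gal4 chimera reporters. Activity fitted upward relative to DMSO.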

The test system of assay [8] is zebrafish Peroxisome Proliferator-activated Receptor gamma (PPARg), gene 557037. In words: ATG_zfPPARg_XSP2: Attagene TRANS-FACTORIAL Multi-Species (XSP2) HepG2 Assay for zebrafish Peroxisome Proliferator-activated Receptor gamma (PPARg) (AID 2283833).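 Also: actives increase reporter signal over DMSO so AC50 reflects activation.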 A digest of the protocol: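 After 24 h chemical exposure, RNA from transiently transfected HepG2 (chimeric NR-Gal4 TRANS reporters) was reverse-transcribed, PCR-amplified, 6-FAM-labelled, HpaI-cut and sized by capillary electrophoresis. Induction was scored in the positive direction relative to DMSO.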

The nature of assay [9]: ATG_M_61_XSP2: Attagene TRANS-FACTORIAL Multi-Species (XSP2) HepG2 Assay for M61 Transcription Factor (Internal Marker) (AID 2283835; active = hit-call score of the fitted dose curve at least 0.9, where 1 is the maximum; inactive = score below 0.9;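 also: active means a rise in signal above the DMSO baseline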). The method, boiled down: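 Internal background marker, read as RT-PCR/capillary-electrophoresis reporter mRNA 24 h post-dose in transiently transfected HepG2 cells. Androgen receptor stimulated with 3 nM 6-alpha-fluorotestosterone plus 1.5 nM norgestrel; gain of signal versus DMSO analysed.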

Assay [10] concerns the target zebrafish Thyroid Hormone Receptor beta (TRb), thrb (gene 30607) (UniProt Q9PVE4). In words: ATG_zfTRb_XSP2: Attagene TRANS-FACTORIAL Multi-Species (XSP1) HepG2 Assay for zebrafish Thyroid Hormone Receptor beta (TRb) (AID 2283836).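 As to AC50: potency for induction of reporter signal above DMSO so agonist direction.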 The method, boiled down:
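Reporter transcripts were measured by RT-PCR with fluorescent primer extension and capillary electrophoresis, 24 h after chemical dosing of transiently transfected HepG2 cells. Activity was scored as upward signal versus DMSO baseline.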

Assay [11] can be described thus: ATG_XTT_Cytotoxicity_XSP2: Cytotoxicity Assessment in the Attagene TRANS-FACTORIAL Multi-Species (XSP2) HepG2 Assay (AID 2283837). A digest of the protocol: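 XTT-based cell number read-out in human HepG2 liver cells carrying transfected reporter units, measured 24 h after chemical dosing. Activity is signal loss versus DMSO baseline.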
In assay [12] the target is human Thyroid hormone Receptor alpha (TRa), THRA (gene 7067) (UniProt P10827). In words: ATG_hTRa_XSP2: Attagene TRANS-FACTORIAL Multi-Species (XSP2) HepG2 Assay for human Thyroid hormone Receptor alpha (TRa) (AID 2283838). A digest of the protocol: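 Gain-of-signal in reporter mRNA, relative to DMSO, after 24 h dosing of transfected HepG2; quantitation by RT-PCR fragment analysis on capillary electrophoresis.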

Assay [13] addresses frog Thyroid hormone Receptor alpha (TRa), thra-a (gene 397942) (UniProt P15204). In words: ATG_frTRa_XSP2: Attagene TRANS-FACTORIAL Multi-Species (XSP2) HepG2 Assay for frog Thyroid hormone Receptor alpha (TRa) (AID 2283839).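 As to AC50: AC50 reflects induction of frog TRa-driven reporter mRNA above DMSO baseline.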 A digest of the protocol: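 Reporter transcripts were measured by RT-PCR with capillary electrophoresis after 24 h dosing of HepG2 carrying transiently transfected multi-reporter units, including a chimeric frog TRa-GAL4 construct. Activity was taken as increase over DMSO vehicle.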

Assay [14] deals with human Thyroid hormone Receptor beta (TRb), THRB (gene 7068) (UniProt P10828). The assay can be described thus: ATG_hTRb_XSP2: Attagene TRANS-FACTORIAL Multi-Species (XSP2) HepG2 Assay for human Thyroid hormone Receptor beta (TRb) (AID 2283840).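 Also: actives raise reporter mRNA so potency reflects agonist-like gain of signal.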 A digest of the protocol:
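Activity of exogenous human TRb–Gal4 fusion measured by reporter mRNA from RT-PCR and capillary electrophoresis, 24 h after dosing transfected HepG2. 6-alpha-fluorotestosterone (3 nM) and norgestrel (1.5 nM) present. Gain-of-signal fit relative to DMSO.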

Assay [15] has as its system Sodium/Iodide Symporter (NIS), SLC5A5 (gene 6528). In words: CPHEA_Stoker_NIS_Inhibition_RAIU: CPHEA's Radioactive Iodide Uptake (RAIU) Assay for Sodium/Iodide Symporter (NIS) Inhibition, Stoker and Laws Labs (AID 2283841). A digest of the protocol: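 hNIS-HEK293T-EPA cells incubated 2 h at room temperature with compound (0.001–100 uM, 0.5% DMSO) and 329 pM final 125I in HBSS/10 mM HEPES, pH 7.4. Intracellular 125I counted; normalised to DMSO maximal uptake, triplicate, three biological replicates.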

The nature of assay [16]: CPHEA_Stoker_NIS_Cytotoxicity: Cytotoxicity Assessment for CPHEA's Radioactive Iodide Uptake (RAIU) Assay for Sodium/Iodide Symporter (NIS) Inhibition, Stoker and Laws Labs (AID 2283897). The method, boiled down:
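hNIS-HEK293T-EPA cells, human NIS expressed in HEK293T, treated 2 h with chemicals (0.001–100 uM, 0.5% final DMSO). ATP content read by CellTiter-Glo luminescence; loss of signal analysed relative to DMSO.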

Assay [17] deals with Nuclear receptor subfamily 1 group I member 2 (Mus musculus) (UniProt O54915). The assay can be described thus: ATG_mPXR_XSP2: Attagene TRANS-FACTORIAL Multi-Species (XSP1) HepG2 Assay for mouse Pregnane X Receptor (PXR) (AID 2283831). The method, boiled down: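 Reporter transcripts measured after 24 h dosing by RT-PCR with 6-FAM labelling, HpaI digestion and capillary electrophoresis. Transiently transfected HepG2 with NR-Gal4 chimeras; increase over DMSO baseline scored.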

A short description of assay [18]: CEETOX_H295R_11DCORT_noMTC: CeeTox H295R High-throughput Steroidogenesis Assay for 11-Deoxycortisol (11DCORT), maximum tolerated concentration (MTC) filtered results only (AID 2283911; active = hit-call score of the fitted dose curve at least 0.9, where 1 is the maximum; inactive = score below 0.9). The settings on record: actives raise or lower the signal. The method, boiled down: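 Values carry no filtering for maximum tolerated concentration: medium from forskolin-primed (10 uM, 48 h) H295R cells after 48 h chemical exposure (0.1% DMSO) was MTBE-extracted, and 11-deoxycortisol quantified by reverse-phase HPLC-MS/MS. Fitting was bidirectional against DMSO.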

The nature of assay [19]: CEETOX_H295R_OHPREG_noMTC: CeeTox H295R High-throughput Steroidogenesis Assay for OH-Pregnenolone (OHPREG), maximum tolerated concentration (MTC) filtered results only (AID 2283912; active = hit-call score of the fitted dose curve at least 0.9, where 1 is the maximum; inactive = score below 0.9). The conditions noted are these: actives raise or lower the signal. A digest of the protocol:
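Medium 17alpha-hydroxypregnenolone quantified by reverse-phase HPLC-MS/MS after 48 h chemical exposure of forskolin-prestimulated (10 uM, 48 h) H295R, 0.1% DMSO final. Fitting bidirectional relative to DMSO; no maximum-tolerated-concentration filtering applied.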

human Thyroid hormone Receptor alpha (TRa), THRA (gene 7067), sequence (P10827 whole entry, looked up, the tested form may be a part): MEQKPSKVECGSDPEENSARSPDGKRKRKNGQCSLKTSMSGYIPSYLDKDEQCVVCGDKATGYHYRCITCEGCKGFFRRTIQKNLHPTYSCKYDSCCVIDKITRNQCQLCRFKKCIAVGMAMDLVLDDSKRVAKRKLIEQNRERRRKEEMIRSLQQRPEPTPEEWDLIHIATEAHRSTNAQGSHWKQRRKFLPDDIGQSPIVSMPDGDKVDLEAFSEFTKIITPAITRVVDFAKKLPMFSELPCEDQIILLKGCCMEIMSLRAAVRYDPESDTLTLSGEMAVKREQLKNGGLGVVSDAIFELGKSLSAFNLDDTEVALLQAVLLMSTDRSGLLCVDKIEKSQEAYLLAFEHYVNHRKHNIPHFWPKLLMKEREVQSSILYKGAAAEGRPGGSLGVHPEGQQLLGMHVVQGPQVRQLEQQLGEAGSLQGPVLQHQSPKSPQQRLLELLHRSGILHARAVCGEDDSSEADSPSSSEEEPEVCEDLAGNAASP
zebrafish Thyroid Hormone Receptor beta (TRb), thrb (gene 30607), sequence (Q9PVE4 whole entry, looked up): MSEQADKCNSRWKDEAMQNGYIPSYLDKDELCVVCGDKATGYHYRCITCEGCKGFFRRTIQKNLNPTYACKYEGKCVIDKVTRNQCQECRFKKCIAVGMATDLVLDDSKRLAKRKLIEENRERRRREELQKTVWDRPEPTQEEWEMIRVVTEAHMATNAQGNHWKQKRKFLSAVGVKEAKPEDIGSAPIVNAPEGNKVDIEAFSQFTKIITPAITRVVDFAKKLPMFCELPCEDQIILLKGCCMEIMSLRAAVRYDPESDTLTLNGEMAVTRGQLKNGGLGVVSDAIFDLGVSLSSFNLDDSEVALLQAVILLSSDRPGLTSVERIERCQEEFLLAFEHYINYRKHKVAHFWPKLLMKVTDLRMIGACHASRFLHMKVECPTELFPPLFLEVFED
Peroxisome proliferator-activated receptor gamma (Homo sapiens), sequence (P37231 whole entry, looked up, the tested form may be a part): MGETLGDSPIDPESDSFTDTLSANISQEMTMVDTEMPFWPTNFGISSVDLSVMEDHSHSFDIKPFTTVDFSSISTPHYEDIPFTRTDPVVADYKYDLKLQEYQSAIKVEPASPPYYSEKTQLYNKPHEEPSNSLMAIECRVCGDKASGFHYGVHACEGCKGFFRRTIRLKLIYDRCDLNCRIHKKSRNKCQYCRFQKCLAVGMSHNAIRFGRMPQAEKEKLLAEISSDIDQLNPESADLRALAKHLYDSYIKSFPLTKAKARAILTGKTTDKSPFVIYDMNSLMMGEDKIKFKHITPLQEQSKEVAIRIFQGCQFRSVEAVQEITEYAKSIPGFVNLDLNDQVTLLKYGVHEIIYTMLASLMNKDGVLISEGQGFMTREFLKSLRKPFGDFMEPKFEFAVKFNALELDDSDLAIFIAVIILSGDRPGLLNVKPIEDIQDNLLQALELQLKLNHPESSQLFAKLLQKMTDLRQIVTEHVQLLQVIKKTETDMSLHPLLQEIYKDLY
zebrafish Thyroid Hormone Receptor alpha (TRa), thraa (gene 30670), sequence (Q98867 whole entry, looked up, the tested form may be a part): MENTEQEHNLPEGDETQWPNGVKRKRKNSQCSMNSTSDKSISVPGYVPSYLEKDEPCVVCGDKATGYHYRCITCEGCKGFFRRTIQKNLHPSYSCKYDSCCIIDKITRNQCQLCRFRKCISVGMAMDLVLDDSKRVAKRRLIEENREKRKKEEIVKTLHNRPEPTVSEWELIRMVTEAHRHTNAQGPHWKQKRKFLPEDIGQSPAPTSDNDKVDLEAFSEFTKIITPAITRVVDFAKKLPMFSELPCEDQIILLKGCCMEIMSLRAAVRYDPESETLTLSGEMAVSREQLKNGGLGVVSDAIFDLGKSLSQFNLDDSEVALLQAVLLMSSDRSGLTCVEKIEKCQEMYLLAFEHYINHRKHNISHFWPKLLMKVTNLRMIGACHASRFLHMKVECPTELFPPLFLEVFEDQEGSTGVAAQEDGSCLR
frog Thyroid hormone Receptor alpha (TRa), thra-a (gene 397942), sequence (P15204 whole entry, looked up, the tested form may be a part): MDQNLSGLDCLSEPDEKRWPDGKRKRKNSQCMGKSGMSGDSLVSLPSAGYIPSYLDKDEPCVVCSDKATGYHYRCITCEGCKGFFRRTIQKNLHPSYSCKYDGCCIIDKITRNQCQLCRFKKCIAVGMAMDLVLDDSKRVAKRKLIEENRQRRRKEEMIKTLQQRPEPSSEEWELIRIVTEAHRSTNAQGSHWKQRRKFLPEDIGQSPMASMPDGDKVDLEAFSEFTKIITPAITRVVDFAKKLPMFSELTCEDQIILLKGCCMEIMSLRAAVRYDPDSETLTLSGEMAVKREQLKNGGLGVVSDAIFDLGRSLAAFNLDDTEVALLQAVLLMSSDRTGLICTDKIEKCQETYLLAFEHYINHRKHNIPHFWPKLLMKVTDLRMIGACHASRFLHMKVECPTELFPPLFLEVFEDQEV
mouse Peroxisome Proliferator-activated Receptor gamma (PPARg), Pparg (gene 19016), sequence (P37238 whole entry, looked up, the tested form may be a part): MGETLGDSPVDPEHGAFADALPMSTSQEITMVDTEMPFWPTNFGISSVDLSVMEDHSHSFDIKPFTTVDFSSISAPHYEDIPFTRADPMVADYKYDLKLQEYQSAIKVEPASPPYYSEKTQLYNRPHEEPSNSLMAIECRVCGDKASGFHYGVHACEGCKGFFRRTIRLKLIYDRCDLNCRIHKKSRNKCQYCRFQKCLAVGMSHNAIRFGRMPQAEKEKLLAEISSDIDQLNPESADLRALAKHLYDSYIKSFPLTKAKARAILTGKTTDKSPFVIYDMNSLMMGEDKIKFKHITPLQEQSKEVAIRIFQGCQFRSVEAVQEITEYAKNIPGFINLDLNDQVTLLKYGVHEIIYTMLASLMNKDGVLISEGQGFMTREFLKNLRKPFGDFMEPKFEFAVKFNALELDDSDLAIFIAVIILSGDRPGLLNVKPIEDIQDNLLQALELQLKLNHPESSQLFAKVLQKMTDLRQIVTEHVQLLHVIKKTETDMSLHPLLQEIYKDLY
human Thyroid hormone Receptor beta (TRb), THRB (gene 7068), sequence (P10828 whole entry, looked up, the tested form may be a part): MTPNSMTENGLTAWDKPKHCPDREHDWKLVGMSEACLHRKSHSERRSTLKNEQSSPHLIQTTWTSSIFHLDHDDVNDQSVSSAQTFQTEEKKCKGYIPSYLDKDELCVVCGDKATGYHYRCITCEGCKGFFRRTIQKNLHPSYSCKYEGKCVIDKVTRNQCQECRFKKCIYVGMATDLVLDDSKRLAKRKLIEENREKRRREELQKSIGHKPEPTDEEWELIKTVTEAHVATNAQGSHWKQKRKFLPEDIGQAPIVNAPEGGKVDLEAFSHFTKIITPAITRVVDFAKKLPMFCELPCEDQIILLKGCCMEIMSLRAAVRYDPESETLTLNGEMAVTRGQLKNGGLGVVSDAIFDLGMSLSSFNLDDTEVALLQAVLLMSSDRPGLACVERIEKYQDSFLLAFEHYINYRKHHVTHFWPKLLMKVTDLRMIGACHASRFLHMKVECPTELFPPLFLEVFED
Nuclear receptor subfamily 1 group I member 2 (Mus musculus), sequence (O54915 whole entry, looked up, the tested form may be a part): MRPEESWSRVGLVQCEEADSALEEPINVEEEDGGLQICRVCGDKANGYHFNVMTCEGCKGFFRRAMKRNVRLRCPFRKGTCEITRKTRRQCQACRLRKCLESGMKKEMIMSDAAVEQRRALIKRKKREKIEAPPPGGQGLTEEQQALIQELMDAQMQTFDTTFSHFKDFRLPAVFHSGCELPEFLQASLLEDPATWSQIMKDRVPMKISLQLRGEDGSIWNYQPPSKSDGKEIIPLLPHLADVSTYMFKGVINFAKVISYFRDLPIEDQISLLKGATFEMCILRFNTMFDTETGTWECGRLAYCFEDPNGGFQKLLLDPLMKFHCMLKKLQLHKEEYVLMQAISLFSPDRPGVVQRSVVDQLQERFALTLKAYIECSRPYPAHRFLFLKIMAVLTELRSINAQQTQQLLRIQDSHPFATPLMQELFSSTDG

For the molecule `O=c1c(-c2ccc(O)cc2)coc2cc(O)ccc12`, the AC50 in [1] is 3.4 µM (active) and 1.67 µM (active); in assay [4], 1.14 µM (active) and 219 nM (active). In addition, the outcome in assay [2], in assay [3], in assay [5], in assay [6], in [7] and in assay [8] was inactive. The molecule was classed as inactive in [9], in assay [10], in assay [11], in assay [12], in assay [13] and in [14].

On to `O=C(OCCOCCOC(=O)c1ccccc1)c1ccccc1`, for which the outcome in [15] and in [16] was inactive.

As to `O=C(O)Cc1cc(I)c(Oc2cc(I)c(O)c(I)c2)c(I)c1`, the call in assay [1], in assay [2], in [6], in assay [17], in assay [8] and in assay [9] was inactive. Besides, the result in assay [15] and in assay [16] was inactive. Moreover, the AC50 in assay [5] was 524 nM (active) and 681 nM (active); in assay [6], 560 nM (active); in assay [7] it was 123 nM (active) and 54.3 nM (active); in assay [10], 45.5 nM (active) and 14.4 nM (active); in [12] it was 75.3 nM (active) and 30.2 nM (active); in assay [13], 86.6 nM (active) and 15.1 nM (active). In addition, in assay [14], the AC50 is 38.4 nM (active) and 12.3 nM (active).

Take `CCCCCCCCCCCCc1ccccc1S(=O)(=O)O`: the result in assay [15] and in [16] was inactive.

As to `c1ccc2c(c1)Cc1ccccc1-2`, the result in assay [15], in assay [16], in assay [18] and in assay [19] was inactive.
